{"source": "PubChem BioAssay (Tox21)", "note": "A number with no mark means an inactive call. Inconclusive results are not listed. The source made the active and inactive calls. The call rests on the fitted dose curve; in most records, active means well fitted cell-killing curve with a large enough effect in the repeat runs; inconclusive means weak or mixed curves, or effect the other way; inactive means flat fitted curve, though single readings scatter. Further: nearly all actives have a fitted effect of over 50% in size. On the % scale 0 is the no-effect control and ±100 the full control effect."}
{"test": "qHTS assay to identify small molecule HDAC inhibitors - cell viability counter screen (AID 1259365)", "details": "HCT-116 viability, CellTiter-Glo ATP luminescence, 2 h; series mostly up to 92.4 µM; activity change, negative = cytotoxicity: at the top concentration", "how_it_was_run": "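CellTiter-Glo luminescence (30 min, room temperature) reported viability after a 2 h compound exposure at 37 C. Cells: wild-type HCT-116, 1,500 per well, seeded the night before.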"}
{"smiles": "CC(CCc1ccc2c(c1)OCO2)NN", "note": "(stereo not given)", "activity change, negative = cytotoxicity": "-0.431% [at 42.5 µM]"}
{"smiles": "CO[Si](C)(OC)OC", "activity change, negative = cytotoxicity": "0.451%"}
{"smiles": "CCC1(C)CC(=O)NC1=O", "note": "(stereo not given)", "activity change, negative = cytotoxicity": "0.433% [at 42.5 µM]"}
{"smiles": "CC(=O)CC(c1ccc([N+](=O)[O-])cc1)c1c(O)c2ccccc2oc1=O", "note": "(stereo not given)", "activity change, negative = cytotoxicity": "1.3% [at 42.5 µM]"}
{"smiles": "CSc1ccc(Oc2ccc(S(N)(=O)=O)cc2CN(C)C)cc1C", "activity change, negative = cytotoxicity": "3.38%"}
{"smiles": "COc1ccc([C@@H]2Sc3ccccc3NC(=O)[C@@H]2O)cc1", "activity change, negative = cytotoxicity": "2.56% [at 42.5 µM]"}
{"smiles": "Nc1nc(Cl)nc2c1ncn2[C@@H]1O[C@H](CO)[C@@H](O)[C@@H]1F", "activity change, negative = cytotoxicity": "-12.3% [at 42.5 µM]"}
{"smiles": "C=CC(C)(C)CC(=O)OC", "activity change, negative = cytotoxicity": "6.47%"}
{"smiles": "O=C(O)C(Cc1cc(I)c(O)c(I)c1)c1ccccc1", "note": "(stereo not given)", "activity change, negative = cytotoxicity": "5.02% [at 42.5 µM]"}
{"smiles": "CO[C@@]12[C@H](COC(N)=O)C3=C(C(=O)C(C)=C(N)C3=O)N1C[C@@H]1N[C@@H]12", "activity change, negative = cytotoxicity": "3.11% [at 42.5 µM]"}
{"smiles": "CC1=NN(c2ccc(C(=O)O)cc2)C(=O)C1", "activity change, negative = cytotoxicity": "0.922%"}
{"smiles": "CN(C)C(=O)Nc1ccc(Oc2ccc(Cl)cc2)cc1", "activity change, negative = cytotoxicity": "4.8%"}
{"smiles": "CNC(=S)NC", "activity change, negative = cytotoxicity": "-5.77%"}
{"smiles": "CCCCC(=O)O[C@]1(C(=O)CO)CC[C@H]2[C@@H]3CCC4=CC(=O)CC[C@]4(C)[C@H]3[C@@H](O)C[C@@]21C", "activity change, negative = cytotoxicity": "-0.12% [at 42.5 µM]"}
{"smiles": "C1COCO1", "activity change, negative = cytotoxicity": "4.15%"}
{"smiles": "Cc1ccnc2ccccc12", "activity change, negative = cytotoxicity": "4.64%"}
{"smiles": "CO[C@H]1O[C@H](CO)[C@@H](O)[C@H](O)[C@H]1O", "activity change, negative = cytotoxicity": "0.463%"}
{"smiles": "CC(=O)Oc1ccc(C(=C2CCCCC2)c2ccc(OC(C)=O)cc2)cc1", "activity change, negative = cytotoxicity": "-0.946% [at 42.5 µM]"}
{"smiles": "CCc1cccc(N(C)C(N)=Nc2cccc3ccccc23)c1", "activity change, negative = cytotoxicity": "-7.72% [at 42.5 µM]"}
{"smiles": "CCCCCCCC/C=C\\CCCCCCCC(=O)OC", "activity change, negative = cytotoxicity": "-0.728%"}
{"smiles": "ON(Cc1ccccc1)Cc1ccccc1", "activity change, negative = cytotoxicity": "-1.04%"}
{"smiles": "CCC(C)(C)C1CCC(O)CC1", "note": "(stereo not given)", "activity change, negative = cytotoxicity": "-6.9%"}
{"smiles": "c1cc[c]([Bi]([c]2ccccc2)[c]2ccccc2)cc1", "activity change, negative = cytotoxicity": "-3.89%"}
{"smiles": "CC(C)(C)C(=O)O", "activity change, negative = cytotoxicity": "2.27%"}
{"smiles": "NCC1CCCC(CN)C1", "note": "(stereo not given)", "activity change, negative = cytotoxicity": "-4.45%"}
{"smiles": "Cc1occc1C(=O)Nc1ccc(C(=O)N2CCC(F)(F)/C(=C\\C(=O)N3CCC(N4CCCCC4)CC3)c3ccccc32)cc1", "activity change, negative = cytotoxicity": "4.48% [at 42.5 µM]"}
{"smiles": "COc1cc2c(cc1OC)-c1cc(=Nc3c(C)cc(C)cc3C)n(C)c(=O)n1CC2", "activity change, negative = cytotoxicity": "-3.79% [at 42.5 µM]"}
{"smiles": "Cc1ccccc1N1C(=O)c2cc(S(N)(=O)=O)c(Cl)cc2NC1C", "note": "(stereo not given)", "activity change, negative = cytotoxicity": "1.34% [at 42.5 µM]"}
{"smiles": "C=CC(=C)CCCC(C)(C)OC(C)=O", "activity change, negative = cytotoxicity": "5.6%"}
{"smiles": "NC(=O)N(O)[C@@H]1COc2cc(OCc3ccccc3)ccc21", "activity change, negative = cytotoxicity": "0.783%"}
{"smiles": "O=C(OCCOCCO)c1ccccc1Nc1cccc(C(F)(F)F)c1", "activity change, negative = cytotoxicity": "-4.29% [at 42.5 µM]"}
{"smiles": "CN1CCN(c2c(F)cc3c(=O)c(C(=O)O)cn4c3c2OCN4C)CC1", "activity change, negative = cytotoxicity": "-3.29% [at 19 µM]"}
{"smiles": "OCC1CC=CCC1", "note": "(stereo not given)", "activity change, negative = cytotoxicity": "-2%"}
{"smiles": "CC(C)CCCCCOC(=O)CCCCC(=O)OCCCCCC(C)C", "activity change, negative = cytotoxicity": "2.12%"}
{"smiles": "CO[C@H]1C=CO[C@@]2(C)Oc3c(C)c(O)c4c(O)c(c5c(c4c3C2=O)=NC2(CCN(CC(C)C)CC2)N=5)NC(=O)/C(C)=C\\C=C/[C@H](C)[C@H](O)[C@@H](C)[C@@H](O)[C@@H](C)[C@H](OC(C)=O)[C@@H]1C", "activity change, negative = cytotoxicity": "-13.5%"}
{"smiles": "CN1Cc2cc(C(=O)N3CCC(C4CCNCC4)CC3)ccc2N[C@@H](CC(=O)O)C1=O", "activity change, negative = cytotoxicity": "3.86% [at 42.5 µM]"}
{"smiles": "COC(=O)c1cc(Cl)ccc1NS(=O)(=O)C(F)(F)F", "activity change, negative = cytotoxicity": "-0.261% [at 42.5 µM]"}
{"smiles": "CCOCCn1c(C2CCN(CCc3ccc(C(C)(C)C(=O)O)cc3)CC2)nc2ccccc21", "activity change, negative = cytotoxicity": "-2.37% [at 42.5 µM]"}
{"smiles": "CCc1c2c(nc3ccc(OC(=O)N4CCC(N5CCCCC5)CC4)cc13)-c1cc3c(c(=O)n1C2)COC(=O)[C@]3(O)CC", "activity change, negative = cytotoxicity": "6.06% [at 42.5 µM]"}
{"smiles": "CC1CC(=O)NN=C1c1ccc(NCC(C)(C)NCC(O)COc2cc(Cl)ccc2C#N)cc1", "note": "(stereo not given)", "activity change, negative = cytotoxicity": "-0.19% [at 42.5 µM]"}
{"test": "qHTS assay to identify small molecule agonists of the sonic hedgehog signaling (Shh) pathway - cell viability counter screen (AID 1259366); further: potency means the concentration at half of the fitted maximal effect", "details": "NIH/3T3 Gli1-Luc viability, CellTiter-Fluor, 24 h; series mostly up to 92.4 µM; viability change, negative = cytotoxic: at the top concentration", "how_it_was_run": "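Cytotoxicity counter screen: CellTiter-Fluor reagent added after 23 h compound exposure, then 1 h at 37C and fluorescence read. Cells were 3T3 Gli1-Luc, seeded 2,000 per well and dosed 4 h post-plating.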"}
{"smiles": "CC(CCc1ccc2c(c1)OCO2)NN", "note": "(stereo not given)", "viability change, negative = cytotoxic": "6.46% [at 42.5 µM]"}
{"smiles": "CO[Si](C)(OC)OC", "viability change, negative = cytotoxic": "2.16%"}
{"smiles": "CCC1(C)CC(=O)NC1=O", "note": "(stereo not given)", "viability change, negative = cytotoxic": "1.94% [at 42.5 µM]"}
{"smiles": "CC(=O)CC(c1ccc([N+](=O)[O-])cc1)c1c(O)c2ccccc2oc1=O", "note": "(stereo not given)", "viability change, negative = cytotoxic": "-18.4% [at 42.5 µM]"}
{"smiles": "COc1ccc([C@@H]2Sc3ccccc3NC(=O)[C@@H]2O)cc1", "viability change, negative = cytotoxic": "1% [at 42.5 µM]"}
{"smiles": "Nc1nc(Cl)nc2c1ncn2[C@@H]1O[C@H](CO)[C@@H](O)[C@@H]1F", "viability change, negative = cytotoxic": "19.1% [at 42.5 µM]"}
{"smiles": "C=CC(C)(C)CC(=O)OC", "viability change, negative = cytotoxic": "0.348%"}
{"smiles": "O=C(O)C(Cc1cc(I)c(O)c(I)c1)c1ccccc1", "note": "(stereo not given)", "viability change, negative = cytotoxic": "-7.81% [at 42.5 µM]"}
{"smiles": "CC1=NN(c2ccc(C(=O)O)cc2)C(=O)C1", "viability change, negative = cytotoxic": "-0.705%"}
{"smiles": "CN(C)C(=O)Nc1ccc(Oc2ccc(Cl)cc2)cc1", "viability change, negative = cytotoxic": "-10%"}
{"smiles": "CNC(=S)NC", "viability change, negative = cytotoxic": "1.7%"}
{"smiles": "CCCCC(=O)O[C@]1(C(=O)CO)CC[C@H]2[C@@H]3CCC4=CC(=O)CC[C@]4(C)[C@H]3[C@@H](O)C[C@@]21C", "viability change, negative = cytotoxic": "-2.32% [at 42.5 µM]"}
{"smiles": "C1COCO1", "viability change, negative = cytotoxic": "-12.4%"}
{"smiles": "Cc1ccnc2ccccc12", "viability change, negative = cytotoxic": "17.6%"}
{"smiles": "CO[C@H]1O[C@H](CO)[C@@H](O)[C@H](O)[C@H]1O", "viability change, negative = cytotoxic": "1.82%"}
{"smiles": "CC(=O)Oc1ccc(C(=C2CCCCC2)c2ccc(OC(C)=O)cc2)cc1", "viability change, negative = cytotoxic": "4.68% [at 42.5 µM]"}
{"smiles": "CCc1cccc(N(C)C(N)=Nc2cccc3ccccc23)c1", "viability change, negative = cytotoxic": "-24.8% [at 42.5 µM]"}
{"smiles": "CCCCCCCC/C=C\\CCCCCCCC(=O)OC", "viability change, negative = cytotoxic": "2.65%"}
{"smiles": "ON(Cc1ccccc1)Cc1ccccc1", "viability change, negative = cytotoxic": "-0.629%"}
{"smiles": "CCC(C)(C)C1CCC(O)CC1", "note": "(stereo not given)", "viability change, negative = cytotoxic": "4.29%"}
{"smiles": "CC(C)(C)C(=O)O", "viability change, negative = cytotoxic": "-0.49%"}
{"smiles": "NCC1CCCC(CN)C1", "note": "(stereo not given)", "viability change, negative = cytotoxic": "4.02%"}
{"smiles": "COc1cc2c(cc1OC)-c1cc(=Nc3c(C)cc(C)cc3C)n(C)c(=O)n1CC2", "viability change, negative = cytotoxic": "-4.92% [at 42.5 µM]"}
{"smiles": "Cc1ccccc1N1C(=O)c2cc(S(N)(=O)=O)c(Cl)cc2NC1C", "note": "(stereo not given)", "viability change, negative = cytotoxic": "4.03% [at 42.5 µM]"}
{"smiles": "C=CC(=C)CCCC(C)(C)OC(C)=O", "viability change, negative = cytotoxic": "-24.8%"}
{"smiles": "NC(=O)N(O)[C@@H]1COc2cc(OCc3ccccc3)ccc21", "viability change, negative = cytotoxic": "17.8%"}
{"smiles": "O=C(OCCOCCO)c1ccccc1Nc1cccc(C(F)(F)F)c1", "viability change, negative = cytotoxic": "-0.934% [at 42.5 µM]"}
{"smiles": "CN1CCN(c2c(F)cc3c(=O)c(C(=O)O)cn4c3c2OCN4C)CC1", "viability change, negative = cytotoxic": "2.32% [at 19 µM]"}
{"smiles": "OCC1CC=CCC1", "note": "(stereo not given)", "viability change, negative = cytotoxic": "10.8%"}
{"smiles": "CC(C)CCCCCOC(=O)CCCCC(=O)OCCCCCC(C)C", "viability change, negative = cytotoxic": "-3.35%"}
{"smiles": "CO[C@H]1C=CO[C@@]2(C)Oc3c(C)c(O)c4c(O)c(c5c(c4c3C2=O)=NC2(CCN(CC(C)C)CC2)N=5)NC(=O)/C(C)=C\\C=C/[C@H](C)[C@H](O)[C@@H](C)[C@@H](O)[C@@H](C)[C@H](OC(C)=O)[C@@H]1C", "Potency": "26.7 µM (active)"}
{"smiles": "CN1Cc2cc(C(=O)N3CCC(C4CCNCC4)CC3)ccc2N[C@@H](CC(=O)O)C1=O", "viability change, negative = cytotoxic": "1.86% [at 42.5 µM]"}
{"smiles": "COC(=O)c1cc(Cl)ccc1NS(=O)(=O)C(F)(F)F", "viability change, negative = cytotoxic": "-0.735% [at 42.5 µM]"}
{"smiles": "CCOCCn1c(C2CCN(CCc3ccc(C(C)(C)C(=O)O)cc3)CC2)nc2ccccc21", "viability change, negative = cytotoxic": "-1.36% [at 42.5 µM]"}
{"smiles": "CC1CC(=O)NN=C1c1ccc(NCC(C)(C)NCC(O)COc2cc(Cl)ccc2C#N)cc1", "note": "(stereo not given)", "viability change, negative = cytotoxic": "1.81% [at 42.5 µM]"}
